ROC1-CUL1 inh – inhibitors of human ROC1-CUL1 ubiquitin ligase activity. in vitro K48 di-Ub FRET, acceptor:donor ratio, 45 min. AID 1347404, 2020. hit rate 0.6% among 140,000. inhibition, % at 10 µM; in the data active = inhibition above about 25%
Target sequence (P62877 whole entry, looked up): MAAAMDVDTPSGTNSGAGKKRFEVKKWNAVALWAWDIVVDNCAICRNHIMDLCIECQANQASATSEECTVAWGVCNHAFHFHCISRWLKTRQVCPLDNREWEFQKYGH
Target sequence (Q13616 whole entry, looked up): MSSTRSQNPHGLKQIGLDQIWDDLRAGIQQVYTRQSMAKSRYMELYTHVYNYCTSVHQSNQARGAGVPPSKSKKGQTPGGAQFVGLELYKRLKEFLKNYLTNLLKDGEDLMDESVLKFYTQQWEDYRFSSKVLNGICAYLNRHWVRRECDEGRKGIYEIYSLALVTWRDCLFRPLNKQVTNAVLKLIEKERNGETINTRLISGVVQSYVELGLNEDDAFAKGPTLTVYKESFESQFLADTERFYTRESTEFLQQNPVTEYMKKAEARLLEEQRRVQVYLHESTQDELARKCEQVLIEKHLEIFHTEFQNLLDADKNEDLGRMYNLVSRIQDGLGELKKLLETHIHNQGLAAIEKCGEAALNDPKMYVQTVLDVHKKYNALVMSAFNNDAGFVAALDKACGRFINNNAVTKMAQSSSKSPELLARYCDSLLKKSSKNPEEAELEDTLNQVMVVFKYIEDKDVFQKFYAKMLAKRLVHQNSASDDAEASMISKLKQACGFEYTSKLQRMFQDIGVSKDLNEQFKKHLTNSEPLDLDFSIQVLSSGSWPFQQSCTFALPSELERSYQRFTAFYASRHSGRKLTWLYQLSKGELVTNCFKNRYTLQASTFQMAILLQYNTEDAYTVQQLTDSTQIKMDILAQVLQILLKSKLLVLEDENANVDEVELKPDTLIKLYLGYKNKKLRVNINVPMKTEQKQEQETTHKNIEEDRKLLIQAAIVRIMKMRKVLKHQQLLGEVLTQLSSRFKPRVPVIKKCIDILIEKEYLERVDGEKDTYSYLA
Active calls of the source: *. This is one part of a sample in which hits are shown more often than they occur.

SMILES | ROC1-CUL1 inh
O=C(O)c1cccc(NC(=O)c2ccc3c(c2)C(=O)N(C2CCCCC2)C3=O)c1 | 26*
CCOC(=O)C1=C(C)N=c2s/c(=C\c3c[nH]c4ccccc34)c(=O)n2C1c1ccc(F)cc1 (centres undefined) | 1
Cc1cccc(N2C(=O)/C(=C/c3cccn3-c3cccc(C(F)(F)F)c3)C(=O)NC2=S)c1C | 53*
Cc1ccc(C)c(OC(=O)c2ccc(=O)oc2)c1 | 28*
CCc1ccc(-c2[nH]c3c(c2-c2sc(C)c(C(=O)OC)c2O)c(=O)[nH]c(=O)n3C)cc1 | 7
CCCN1CCC(N2CCCC(C(=O)Nc3ccc(-c4cccc(OC)c4)cc3)C2)CC1 (centres undefined) | -7
Cc1ccc(C)c(S(=O)(=O)N(C)CC(=O)NC2CCCCC2)c1 | 4
COc1ccc(Cl)cc1NC(=O)c1c(NCc2ccc(C)o2)sc2c1CCCCC2 | 26*
O=C(O)c1cccc2c1-c1ccccc1C2=O | -4
CCOC(=O)c1cc(-c2ccc(/C=C(\C#N)c3nc4ccc(C)cc4[nH]3)o2)ccc1Cl | -4
C=CCN1C(=O)/C(=C/c2c(OCc3ccccc3C#N)ccc3ccccc23)C(=O)NC1=S | 14
CCOC(=O)c1ccc(-c2ccc(/C=C3/C(=N)N4N=C(C(C)C)SC4=NC3=O)o2)cc1 | 11
CC1(C)CC(=O)C2=C(C1)c1c(ccc3ccccc13)NC2c1cccc2ccccc12 (centres undefined) | -4
CCCOC(=O)c1cccc(N=C2NC(=O)/C(=C\c3cc(C(C)C)c(OC)cc3C)S2)c1 | 7
COc1ccc2c(c1)Cc1sc(NC(=O)c3ccccc3C)nc1-2 | 32*
O=[N+]([O-])c1ccccc1C1CC(c2ccccc2)=Nc2ccccc2N1 (centres undefined) | -4
Cc1ccc2c(c1)N(CC(=O)N1CCC(C)CC1)C(=O)CO2 | -7
CN=C1CC=C(Br)C=C(C(=O)/C=C/c2ccc3c(c2)OCO3)C1=O | -1
CCN1CCN(S(=O)(=O)c2ccc(OC)c(C(=O)N3CCCCCC3)c2)CC1 | 17
CCC1c2c(ccc3ccccc23)OC(=O)C1C(=O)Nc1ccc(C)cc1 (centres undefined) | -6
COc1ccccc1NC(=O)CN(C)C1CCCCC1 | 5
COc1ccc2c(c1)C=Cc1ccccc1O2 | 8
O=C1NN(c2ccc(Br)cc2)C(=O)/C1=C\c1ccc2c(c1)OCO2 | 8
Cc1ccc(S(=O)(=O)N=NC2CCSCC2)cc1 | -1
Cc1cccc(OCCCOc2c(Cl)cc(Cl)cc2/C=C2\C(=O)NN(c3ccccc3)C2=O)c1 | 7
SMILES | ROC1-CUL1 inh
COC(=O)/C(=C1/C(=O)N(c2ccccc2)N=C1C)C(F)(F)F | 39*
COc1cc2c(cc1OC)/C(=C/CC1(C)C(=O)CCC1=O)CCS2 | 13
O=C1NN(c2ccc(I)cc2)C(=O)/C1=C\c1ccc(O)c(O)c1 | 106*
Cc1nc(SCCC(C)C)[nH]c(=O)c1CCC(C)C | 3
COC(=O)c1cc(NC(=O)CSc2nnc(Cc3ccccc3)o2)ccc1Cl | 11
CC(Oc1cc(Cl)c(Cl)cc1Cl)C(=O)NCc1ccccc1 (centres undefined) | 4
CCOC(=O)c1ccc(NC(=O)CSc2nnc(Cc3ccc(OC)cc3)o2)cc1 | 10
COc1ccc(CN2C[C@@H]3C[C@@H](c4cccnc4)N4CCC[C@@]34C2=O)cc1 | 4
COc1cccc(CNC(=O)c2sc3ccccc3c2Cl)c1 | -4
O=c1ccc(=O)n(-c2ccccc2)[nH]1 | 5
CC(=O)Nc1ccc(Oc2cc(NC(=O)c3ccccc3)cc([N+](=O)[O-])c2)cc1 | 7
CCN1CCN(C2(C(=O)N(C)CC3CCOCC3)Cc3ccccc3C2)CC1 | 12
COc1cc(CNc2nccs2)ccc1OCC(=O)NC1CCCCC1 | 9
C1=C(CCNCc2ccccn2)CCCC1 | 6
Cc1ccc(NC(=O)Cn2c(=O)n(Cc3ccco3)c(=O)c3ccccc32)cc1 | 4
CC1(C)CC(=O)C/C(=N/NC(=O)c2cc3ccccc3cc2O)C1 | -2
Cc1ccc2oc(-c3cccc(NC(=O)c4ccc(C)c([N+](=O)[O-])c4)c3C)nc2c1 | 0
COc1cc(/C=C/c2nn(-c3ccc(Br)cc3)c3c(=O)ccccc23)cc(OC)c1OC | 6
COC(=O)c1cc(NC(=O)c2sc3ncccc3c2N)ccc1Cl | 9
COc1ccc(C(N2CCOCC2)P(=O)(N2CCOCC2)N2CCOCC2)cc1 (centres undefined) | -2
O=c1c(SCc2ccccc2)c(SCc2ccccc2)cnn1-c1ccccc1 | 4
O=C1NN(c2ccc(I)cc2)C(=O)/C1=C\c1ccc(-c2ccc(Br)cc2C(=O)O)o1 | 45*
Cc1cccc(C(=O)NC2CC(=O)N(C3Cc4ccccc4C3)C2)n1 (centres undefined) | 4
COCCN1C(=O)CC(CC(=O)N2CCCC(C(=O)Cc3ccccc3)C2)(c2ccccc2F)C1=O (centres undefined) | -1
Cc1ccc(C)c(NC(=O)CCn2nc(C)c3c(C)n(-c4ccccc4)nc3c2=O)c1 | 34*
SMILES | ROC1-CUL1 inh
COc1cccc(C2SCCCS2)c1O | 8
Cc1c(C(=O)O)cccc1-c1ccc(/C=C2/SC(=O)N(Cc3cc4c(cc3Cl)OCO4)C2=O)o1 | 6
CN(C)CC/C=C1/c2cc(Br)ccc2CSc2ccccc21 | -7
CCN(CC)c1nc2n(c(=O)n1)CCS2 | 11
O=S(=O)(c1ccc(-c2csc(Nc3cc(Cl)cc(Cl)c3)n2)cc1)N1CCCC1 | -10
CC1C(=NS(=O)(=O)c2ccc(I)cc2)C(=O)N(c2ccccc2)N1C (centres undefined) | 0
CCCCCCCC1=NN2C(=N)/C(=C/c3ccc(-c4cccc(C(=O)O)c4)o3)C(=O)N=C2S1 | 97*
CC(=O)CSc1nc2scc(-c3ccc(C)o3)c2c(=O)n1-c1ccccc1 | -5
NCCCSc1nc2c(c(=O)n1Cc1ccccc1)C1(CCCCC1)Cc1ccccc1-2 | 92*
Cc1cc(/C=C2/SC(=S)N(CC(=O)O)C2=O)c(C)n1-c1ccccc1 | 16
CC(=O)N1CCc2cc(S(=O)(=O)NC(CC(C)C)C(=O)NCc3ccccc3)ccc21 (centres undefined) | 3
COC(=O)c1c(NC(=O)C(C)Oc2ccccc2)sc2c1-c1ccccc1CC2 (centres undefined) | 2
Oc1ccc2c(c1)c(-c1ccccc1)nn2-c1ccccc1 | -2
O=C1N=c2ccc([N+](=O)[O-])cc2=C1N=Nc1c(O)[nH]c2ccc([N+](=O)[O-])cc12 | 45*
CC(C)Cn1c(CCC(=O)O)ccc1-c1ccc(Br)cc1 | 0
CC(C)C(C)OC1CC(=O)CC2C(=O)c3c(O)ccc(O)c3C(=O)C12 (centres undefined) | 60*
CCCc1ccc(OCC(=O)NNC(=O)c2cc3ccccc3o2)cc1 | -4
Cc1cc(-c2ccccc2)n2nc(S(N)(=O)=O)c(C#N)c2n1 | -1
CC(=O)Nc1ccc(N2CCN(C(=O)CC(C)C)CC2)c(Cl)c1 | 8
CCOc1cc(CN2CCCC(c3nc(-c4ccncc4)ncc3-c3ccccc3)C2)ccc1OC (centres undefined) | 3
Cc1ccc(NC(=O)CSc2nnc(Cc3ccccc3)o2)cc1C | 11
COc1cc(NS(=O)(=O)c2ccc(NC(=O)Nc3cccc(Cl)c3)cc2)nc(OC)n1 | -5
COc1ccccc1CCc1nnc(CCC(=O)N2CCSCC2)o1 | -1
CCc1ccc2nc(Cl)c(C3C4=C(CCCC4=O)OC(=N)C3C#N)cc2c1 (centres undefined) | 1
CC1=NN(c2ccccc2)C(=O)/C1=C(\C)c1ccc(-c2ccccc2)cc1 | -11
CCOc1ccc2nc(N3C(=O)C(=O)C(C(=O)c4cc5ccccc5o4)C3c3cccc(Oc4ccccc4)c3)sc2c1 (centres undefined) | -2
O=C(O)CSc1cccnc1Sc1ccc(Cl)cc1 | 5
COc1c(I)cc(I)cc1/C=C1/C(=O)NN(c2ccc(Cl)cc2)C1=O | 47*

Bioassay records: PubChem BioAssay, Pan Lab, Icahn School of Medicine at Mount Sinai
